Assay results from PubChem BioAssay (NCI).
Compounds without any hit were thinned out: in the full panel of roughly 79,000, 15% have a hit. Values without a mark were called inactive. Activity calls are given as the source filed them. Rule as the data show it: active = growth inhibition above about 70%; inactive = the rest.

Experiments:
[1] = NCI Yeast Anticancer Drug Screen. Data for the rad50 strain (AID 155);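 also: 0% = growth of vehicle-only cultures of the same strain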; details: S. cerevisiae rad50 strain growth inhibition, hits give high values
Procedure, shortened: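 Compounds were tested on a yeast strain with an engineered DNA damage repair alteration; the reported value is growth inhibition normalised to vehicle treatment.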

[2] = NCI Yeast Anticancer Drug Screen. Data for the mec2-1 strain (AID 157); details: S. cerevisiae mec2-1 strain, hits give high values
Procedure, shortened: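 Compounds were applied to mec2-1 yeast cells. Their growth was then compared with that of vehicle-treated cultures to give growth inhibition.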

[3] = NCI Yeast Anticancer Drug Screen. Data for the sgs1 mgt1 strain (AID 161);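 also: 0% = growth of cultures given vehicle only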; details: S. cerevisiae sgs1 mgt1 strain, hits give high values
Procedure, shortened: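 Growth of a repair-deficient yeast mutant was monitored after compound treatment and expressed as inhibition relative to vehicle-treated cultures.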

[4] = NCI Yeast Anticancer Drug Screen. Data for the cln2 rad14 strain (AID 165);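 also: 0% = growth equal to vehicle treated cultures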; details: S. cerevisiae cln2 rad14 strain, hits give high values
Procedure, shortened: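 Strain: cln2 rad14 yeast, altered in cell cycle control and DNA damage repair. Read-out: growth inhibition vs vehicle.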

[5] = NCI Yeast Anticancer Drug Screen. Data for the bub3 strain (AID 167); details: S. cerevisiae bub3 mutant strain, hits give high values
Procedure, shortened: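 Growth of a checkpoint-deficient yeast mutant is measured after compound exposure. Values represent inhibition relative to vehicle.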

[6] = NCI Yeast Anticancer Drug Screen. Data for the mlh1 rad18 strain (AID 175); details: S. cerevisiae mlh1 rad18 strain growth inhibition, hits give high values
Procedure, shortened: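 A repair-deficient yeast strain is exposed to test compound, and growth is scored relative to vehicle-treated controls.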

[7] = at 5.0 µM (retest, dose inferred, filed as 0.5)
[8] = at 50.0 µM (retest, dose inferred, filed as 5.0)

SMILES | growth inhibition [1, 7] [%] | growth inhibition [1, 8] | growth inhibition ([1]; at 50.0 µM) | growth inhibition [2, 7] [%] | growth inhibition [2, 8] | growth inhibition ([2]; at 50.0 µM) | growth inhibition [3, 7] [%] | growth inhibition [3, 8] | growth inhibition ([3]; at 50.0 µM) | growth inhibition [4, 7] [%] | growth inhibition [4, 8] | growth inhibition ([4]; at 50.0 µM) | growth inhibition [5, 7] [%] | growth inhibition [5, 8] | growth inhibition ([5]; at 50.0 µM) | growth inhibition [6, 7] [%] | growth inhibition [6, 8] | growth inhibition ([6]; at 50.0 µM)
COc1ccc(C2C3=C(CCCC3=O)Oc3cc4c(cc32)OCO4)cc1 (centres undefined) | 2 | 68% | 98% (active) | 5 | 76% (active) | 96.7% (active) | -6 | 64% | 97.3% (active) | 22 | 67% | 96.3% (active) | -2 | 79% (active) | 95.9% (active) | 0 | 91% (active) | 98.2% (active)
CCCCN(CCCC)CCC(O)(c1ccc(OC)c2ccccc12)C(O)(CCN(CCCC)CCCC)c1ccc(OC)c2ccccc12 (centres undefined) | 43 | 99% (active) | 99.2% (active) | -2 | 100% (active) | 99.7% (active) | 60 | 99% (active) | 99.6% (active) | 35 | 99% (active) | 98.9% (active) | 39 | 99% (active) | 99.2% (active) | 52 | 99% (active) | 97.5% (active)
CC(=O)N1c2ccccc2C2=NN=C(N(C)C)SC21 (centres undefined) | 6 | 98% (active) | 85.3% (active) | -15 | 98% (active) | 90% (active) | 0 | 98% (active) | 83.8% (active) |  |  |  | -14 | 99% (active) | 87.3% (active) | 1 | 97% (active) | 80.5% (active)
C=CCC(O)C(=O)OC1CC(C)CCC1C(C)(C)c1ccccc1 (centres undefined) | -1 | 99% (active) | 99% (active) | 6 | 99% (active) | 99.2% (active) | 8 | 99% (active) | 99.5% (active) |  |  |  | 8 | 98% (active) | 99.4% (active) | 9 | 98% (active) | 99.2% (active)
O=C(O)C1CC2C3(Cl)C(Cl)=C(Cl)C(Cl)C2(CC1c1c2ccc(=O)c(O)c-2oc2c(O)c(O)ccc12)C3(Cl)Cl (centres undefined) | 5 | 96% (active) | 49.9% | 21 | 97% (active) | 49.6% | 3 | 97% (active) | -0.25% | 9 | 93% (active) | 53.2% | -2 | 96% (active) | 46.2% | 4 | 95% (active) | 51.5%
CN(C)CCC(/C=C/c1ccccc1)=N\Nc1c(F)c(F)c(F)c(F)c1F | -2 | 8% | 58% | -2 | 1% | 8.9% | 2 | -8% | 35.4% |  |  |  | 1 | -14% | 40% | -4 | -2% | 86.8% (active)
COC(=O)CCC(NC(=S)N/N=C/c1ccccn1)C(=O)OC (centres undefined) | -2 | 29% | 72.1% (active) | -54 | 47% | 49.1% | -25 | 41% | 57.4% |  |  |  | -6 | 59% | 71.8% (active) | -30 | 48% | 61.8%
O=C(CNC(=O)c1ccccc1)Oc1c(Cl)c(Cl)c(Cl)c(Cl)c1Cl | 12 | 61% | 75% (active) | 42 | 82% (active) | 74.8% (active) | 38 | 89% (active) | 90.8% (active) | 7 | 42% | 65.9% |  |  |  | 50 | 90% (active) | 77.5% (active)
CCC(=O)/C(=C\I)c1ccccc1 | 26 | 26% | 89.3% (active) | -6 | -6% | 92.2% (active) | 23 | 23% | 86.7% (active) |  |  |  | 7 | 7% | 89.5% (active) | 21 | 21% | 85.5% (active)
O=[N+]([O-])c1ccc2c(c1)Cc1cc(O)c(I)cc1-2 | 3 | 91% (active) | 97.5% (active) | 13 | 92% (active) | 97.8% (active) | 3 | 93% (active) | 96.7% (active) |  |  |  | -4 | 93% (active) | 95.8% (active) | -2 | 95% (active) | 97.2% (active)
